Compounds without any hit were thinned out: in the full panel of roughly 83,000, 20% have a hit.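 Single-concentration screen, 48 h exposure, 96-well plates. Endpoint: percent growth. Below 10 = active.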 Values without a mark were called inactive. Active and inactive are the calls of the source.

The test relates to OVCAR-4 ovarian. Put plainly: NCI-60 one-dose screen, 48 h (100 = growth as untreated, 0 = no growth, -100 = all killed). As to conditions: 10 µM unless noted. The method, then: Growth inhibition of the OVCAR-4 human tumor cell line is measured as a screen for anti-cancer activity. Cells are grown in 96 well plates and exposed to the test compound for 48 hours. Compounds are tested at a single concentration, which is 10^-5 M for most compounds. The reported endpoint is percent growth (GI% or GIPRCNT), where numbers from 0 - 100% represent growth inhibition, and numbers from -100% - 0 represent cell death. For example, a value of 40 represents 60% growth inhibition. A value of 0 means no net growth occurred over the course of the experiment. A value of -40 indicates 40% of cells at the beginning of the experiment died by the end of the experiment. A value of -100 means all cells are dead at the end of the experiment.
NCI-60 Human Tumor Cell Lines Screen was performed using the standard one-dose NCI protocol, which is described in more detail at https://dtp.cancer.gov/discovery_development/nci-60/default.htm.
Compounds with GIPRCNT values below 10 were considered active. Activity score was based on GIPRCNT using the following formula: […]
Score is 0 for GIPRCNT values of 100 or above, 50 for GIPRCNT values of 0, and 100 for GIPRCNT values of -100.
With `CS(=O)(=O)Nc1cc(-c2ccc3ncc(C#N)c(N[C@H](CO)c4ccccc4)c3c2)cnc1Cl`, the growth was 54%.
With `COc1cc(Nc2c(C#N)cnn3cc(-c4cnn(CC(C)(C)O)c4)cc23)ccc1Cl`, the growth is 42.6%.
As for `N#Cc1c(-c2cccs2)cc(-c2cnccn2)nc1SCC(=O)Nc1ccc(Br)cc1`, the figure is 73.8%; as for `c1ccc(C(c2nc3ncncc3[nH]2)N2CSc3nc4ccccc4n3C2)cc1` (stereo not given), 99.7%; as for `COc1cc(-c2ccc3ncnc(NCc4ccccc4)c3c2)cnc1OC`, 65.3%.
For the compound `CC1(C)CC[C@]2(C(=O)N3CCOCC3)CC[C@]3(C)C(=CC[C@@H]4[C@@]5(C)C/C(=C/c6ccccn6)C(=O)C(C)(C)[C@@H]5CC[C@]43C)[C@@H]2C1`, the growth is 36.1%.
As for `NC(=O)c1cccc(-n2ccc3cc(NC(=O)Nc4ccc(N5CCOCC5)c(C(F)(F)F)c4)ccc32)n1`, the figure is 3.71% (active); as for `Brc1ccccc1/C=N/Nc1nc(N/N=C/c2ccccc2Br)nc(N2CCOCC2)n1`, 96.2%; as for `O=C(O)c1ccc(-n2cc(CNc3cc(F)c(F)c(F)c3)c(-c3ccc(F)cc3)n2)cc1`, 95.5%.
Take `C#CCNC1CCC(c2csc(C#C)n2)=C1C` (stereo not given): the growth was 90.3%.
In the case of `NS(=O)(=O)c1ccc(-n2cc(CN3CCNCC3)nn2)cc1`, the growth is 105%.
Turning to `CCNC(=O)N1CCc2cc(OC)c(OCCc3ccc(OC)nc3)cc2C1c1ccc(OC)cc1C` (stereo not given), the growth was 67.1%.
As for `C=CC(=O)N1CC=C(c2cc3c(N[C@H](C)c4ccccc4)ncnc3[nH]2)CC1`, the figure is 71.9%.
As for `O=C(Nc1ccc2c(ccn2Cc2ccccn2)c1)c1cnccn1`, the figure is 76%; as for `COc1cc2nc(Cl)nc(Nc3cccc(C4=Nc5c(N)nc(N)nc5NC(c5ccc(Cl)cc5)C4)c3)c2cc1OC` (stereo not given), 101%; as for `CCCn1cnc2c(c1=N)C(c1ccc(Cl)cc1)c1sc3c(CC)cccc3c1O2` (stereo not given), 89.1%.
For `O=C(CCC(=O)N1CCOCC1)OCCCCCCSc1ccc([N+](=O)[O-])c2nonc12`, the growth is -83.7% (active).
For `COc1cccc(N2CCN(c3ncnc4c3[nH]c3ccc(F)cc34)C[C@H]2C)c1`, the growth is 28%.
On to `O=C(CCn1cc[n+](CC(=O)c2ccc(-c3ccccc3)cc2)c1)Nc1cccc2cccnc12`, for which the growth is 24.6%.
The same measure for `NS(=O)(=O)c1ccc(Nc2cc(-c3ccccc3)nc(SCC(=O)c3ccccc3)n2)cc1`: 102%.
In the case of `N#Cc1c(-c2cccs2)cc(-c2cnccn2)nc1SCC(=O)c1ccc(F)cc1`, the growth was 76%.
As for `O=C(CN1CCN(c2cc(=O)n(-c3ccccc3)c3ccccc23)CC1)Nc1nc(-c2ccc(Cl)cc2)cs1`, the figure is 19.7%.
As for `COc1ccc(/C=C/C(=O)c2cc(S(N)(=O)=O)c(OC)cc2OC)cc1`, the growth is 103%.
As for `CC(C)(C)c1ccc(C(=O)Nc2nc3ccc(O)cc3s2)cc1`, the figure is 46.3%; as for `CCOC(=O)C(=O)/C(=C\c1ccc(Cl)cc1)C(=O)N1C(=S)NC(=O)C1CC(C)C` (stereo not given), 98.2%.
`NS(=O)(=O)c1ccc(Nc2nc(N/N=C/c3c[nH]c4ccccc34)nc(Nc3ccccc3)n2)cc1`: the growth was 59.7%.
With `CS(=O)(=O)c1ncc(-c2ccccc2)cn1`, the growth is 98.6%.
On to `CCCCCc1ccc(S(=O)(=O)Nc2cccc(-c3csc(NC(=O)CNCCN(C)C)n3)c2)cc1`, for which the growth was 70%.
As for `CCOC(=O)c1c(NC(=O)c2ccccc2C(F)(F)F)sc2c1CCC(=O)C2`, the figure is 16.7%.
As to `O=C1CCCc2nc(Nc3ccc(S(=O)(=O)Nc4ccc([N+](=O)[O-])cc4)cc3)ncc21`, the growth was 107%.
Turning to `CCOC(=O)c1c(N)c(C#N)cn1-c1cc(OC)c(OC)c(OC)c1`, the growth is 107%.
As for `COc1cc(OC)cc(C(=O)Nc2cccc(C#Cc3cccc4[nH]nc(N)c34)c2)c1`, the figure is 53.9%.
As for `COc1ccc(-n2c(SCc3nnc(NC(=O)c4ccc(Br)cc4)s3)nc3cc(OC)c(OC)cc3c2=O)cc1`, the figure is 93.8%; as for `CCN1CCN(Cc2cn(-c3ccc(S(N)(=O)=O)cc3)nn2)CC1`, 108%; as for `CCOC(=O)c1c(Nc2ccccc2)nn2c(-c3ccc(Cl)cc3)ccnc12`, 66.5%.
Regarding `Fc1ccc(-c2cc3nc(C(Cl)Cl)nc(-c4ccco4)n3n2)cc1`, the growth is 17.7%.
As for `CS(=O)(=O)c1ccc(-c2nn(-c3ccccc3)cc2/C=N/NC(=O)c2nc(N)n[nH]2)cc1`, the figure is 103%; as for `c1ccc(C(c2nc3ncncc3[nH]2)N2CSc3nc4ncncc4n3C2)cc1` (stereo not given), 27.1%.
The same measure for `Oc1ccc(CSc2nnc(-c3ccc(Cl)cc3)n2-c2ccccc2)c2cccnc12`: 38%.
For the compound `CC(=O)Nc1cccc(Nc2nc(N[C@H](C)c3ccccc3)c3ccccc3n2)c1`, the growth is 34.9%.

The record behind these values is PubChem BioAssay (NCI).
